Laboratory results reported in PubChem BioAssay (NCI).
The panel holds about 83,000 compounds, 20% with a hit somewhere; the sample as a whole holds those more often.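 Plates (96-well) were seeded with cells, treated with compound at one concentration, and incubated for 48 hours before percent growth was determined.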 Values without a mark were called inactive. Active and inactive are the calls of the source. The calls were made as follows: active = growth percent below 10; inactive = the rest.

Columns and labels:
Test in all cases: NCI-60 one-dose screen, 48 h (100 = growth as untreated, 0 = no growth, -100 = all killed)
Conditions in all cases: 10 µM unless noted
NCI-H23 lung = test system: NCI-H23 lung
NCI-H226 lung = test system: NCI-H226 lung
NCI-H322M lung = test system: NCI-H322M lung
HOP-62 NSCLC = test system: HOP-62 NSCLC
NCI-H460 lung = test system: NCI-H460 lung
HOP-92 NSCLC = test system: HOP-92 NSCLC
NCI-H522 lung = test system: NCI-H522 lung
A549/ATCC NSCLC = test system: A549/ATCC NSCLC
786-0 renal = test system: 786-0 renal
COLO 205 colon = test system: COLO 205 colon
DU-145 prostate = test system: DU-145 prostate
K-562 leukemia = test system: K-562 leukemia
MALME-3M melanoma = test system: MALME-3M melanoma
MDA-MB-231 breast = test system: MDA-MB-231 breast
RXF 393 renal = test system: RXF 393 renal
SF-268 CNS = test system: SF-268 CNS
SF-295 CNS = test system: SF-295 CNS
SF-539 CNS = test system: SF-539 CNS
UACC-257 melanoma = test system: UACC-257 melanoma
M14 melanoma = test system: M14 melanoma

| Compound | growth (NCI-H23 lung) | growth (NCI-H226 lung) | growth (NCI-H322M lung) | growth (HOP-62 NSCLC) | growth (NCI-H460 lung) | growth (HOP-92 NSCLC) | growth (NCI-H522 lung) | growth (A549/ATCC NSCLC) | growth (786-0 renal) | growth (COLO 205 colon) | growth (DU-145 prostate) | growth (K-562 leukemia) | growth (MALME-3M melanoma) | growth (MDA-MB-231 breast) | growth (RXF 393 renal) | growth (SF-268 CNS) | growth (SF-295 CNS) | growth (SF-539 CNS) | growth (UACC-257 melanoma) | growth (M14 melanoma) |
| --- | --- | --- | --- | --- | --- | --- | --- | --- | --- | --- | --- | --- | --- | --- | --- | --- | --- | --- | --- | --- |
| N#CSCC1CC(O)(c2ccccc2)CC(c2ccc(F)cc2)O1 (stereo not given) | 20.5% | -7.79% (active) | 50.9% | -36.8% (active) | -28.9% (active) | 29.6% | -57% (active) | 27.8% | 0.242% (active) | 16.6% | -27.8% (active) | 20.7% | 29.1% | -1.42% (active) | -35.3% (active) | -26.3% (active) | -17.2% (active) | 21% | 69.1% | -35.6% (active) |
| Oc1c(I)cc(I)cc1CNCCN(Cc1ccccn1)Cc1ccccn1 | -14% (active) | -65.1% (active) | -30.4% (active) | -65.1% (active) | -56.5% (active) | -61.8% (active) | -27.6% (active) | -33.3% (active) | -95.2% (active) | -34.6% (active) | -74.1% (active) | 0.636% (active) | -62.1% (active) | -36.1% (active) | -85.5% (active) | 1.18% (active) | -84.6% (active) | -56.6% (active) | -58.7% (active) | -32.5% (active) |
| CC(C)Cn1cnc2c(=O)[nH]c(N)nc21 | 99.3% | 89.8% | 99.9% | 80.8% | 110% | 90.8% | 70.8% | 85.4% | 98.9% | 97.1% | 109% | 99.9% | 98.3% | 114% | 94.4% | 106% | 99.2% | 104% | 84.1% | 105% |
| COC1=CC(c2ccc[nH]2)=N/C1=C\c1[nH]c(C)c(C(=O)OC(C)C)c1C | -43.4% (active) | -27.4% (active) | -28.2% (active) | -21.4% (active) | 0.0375% (active) | -33% (active) | -58.2% (active) | -21.2% (active) | -41.9% (active) | -80.5% (active) | 10.5% | 2.07% (active) | -74.3% (active) | -67% (active) | -17.7% (active) | 6.34% (active) | -76% (active) | -58.6% (active) | -37.7% (active) | -67.5% (active) |
| CSc1nnc(-c2cc3c([nH]c4ccccc43)c(-c3cccc(O)c3)n2)n1-c1ccccc1 | 55.1% | 51.6% | 43.3% | 47.6% | 12.1% | 48.7% | -15% (active) | 46.1% | 24.1% | 85.3% | 33.9% | 15.8% | 22.1% | 34.6% | 9.95% (active) | 39.5% | 24.8% | -7.08% (active) | 59.9% | 14.5% |
| N#CC1=C(c2ccccc2)Nc2c(c(-c3ccc(Cl)cc3)nn2-c2ccccc2)C12C(=O)Nc1ccc(Cl)cc12 (stereo not given) | 92.1% | 80.7% | 91.3% | 77.3% | 71.2% | 61.8% | 72.2% | 54.7% | 79.2% | 73% | 86.1% | 65.9% | 86.4% | 58.8% | 49.8% | 55.3% | 56.5% | 85.2% | 73% | 72.7% |
| COC12C=C/C(=C(/C(=O)OCc3ccncn3)C(=O)CCCCCCCCC3(OC)C=C/C(=C(/C(=O)OCc4ccncn4)C(=O)CCCCCCCC1)O3)O2 | -37.2% (active) | -71.8% (active) | -76.5% (active) | 23% | 1.29% (active) | -53.6% (active) | -13.1% (active) | 6.41% (active) | -71.2% (active) | 3.33% (active) | -41.8% (active) | -5.58% (active) | -54.3% (active) | 10.6% | -77.3% (active) | -3.7% (active) | -15.9% (active) | -18.2% (active) | 4.41% (active) | -22.1% (active) |
| CC(C)(Sc1cc(C(C)(C)C)c(O)c(C(C)(C)C)c1)Sc1cc(C(C)(C)C)c(OC(=O)CCCC(=O)O)c(C(C)(C)C)c1 | 39.9% | 66.2% | 60.4% | 67% | 37% | 40.2% | 46.4% | 35% | 56.1% | 64.3% | 59.4% | 41.6% | 75.4% | 74.2% | 73.3% | 63.1% | 50.4% | 62.7% | 74.6% | 54.6% |
